This is a sample that favours compounds with a hit; in the whole collection about 3.4% have one here.
GPR151 activ = human GPR151 activation; Q8TDV0; PathHunter beta-arrestin GPR151 cells, luminescence; activation, % at 11.2 µM; hit rate 1% among 650,000; AID 1508602; in the data active = activation above about 4.9%
MITF inh = human MITF inhibition, primary screen | hit rate 0.91% among 650,000 | O75030 | inhibition, % at 2.6 µM | AlphaScreen MITF homodimerization, bead proximity signal; in the data active = inhibition above about 50%
TEAD-YAP inh = TEAD-YAP interaction inhibition; HEK-TIYL cells, TEAD-Gal4/YAP UAS-luciferase luminescence; inhibition, % at 9.12 µM; hit rate 1.4% among 640,000; AID 1259422; in the data active = inhibition above about 32%
FBW7 act = activators of human E3 ligase FBW7 | normalized activity (activation), % at 26.1 µM | AID 1259310 | AlphaScreen FBW7–phospho-cyclin E peptide binding, activator screen | Q969H0 | hit rate 0.13% among 650,000; in the data active = normalized activity above about 1.9%;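 note: purified mutant Fbw7 with reduced substrate affinity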
GPR151 conf act = human GPR151 activation, confirmation screen; activation, % at 11.2 µM; AID 1508609; GPR151 PathHunter beta-arrestin cells, luminescence, 90 min; % of EA-reagent control over plate median; 6,700 tested, under 10 active; shares compounds with GPR151 activ;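 active = mean percent activation across replicates above the confirmation screen cutoff of 4.91%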
GPR119 counter = GPR119 activation, counter-screen for GPR151 activators | shares compounds with GPR151 activ | GPR119 PathHunter beta-arrestin cells, luminescence, 90 min; 0 = compound-well median, 100 = enzyme-acceptor control | activation, % at 11.2 µM | hit rate 0.3% among 6,700 | AID 1508611;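 active = mean percent activation in the counterscreen above 29.09%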;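 note: counterscreen on off-target GPR119 to flag nonselective hits from the GPR151 activator screen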
Target sequence (Q8TDV5 whole entry, looked up): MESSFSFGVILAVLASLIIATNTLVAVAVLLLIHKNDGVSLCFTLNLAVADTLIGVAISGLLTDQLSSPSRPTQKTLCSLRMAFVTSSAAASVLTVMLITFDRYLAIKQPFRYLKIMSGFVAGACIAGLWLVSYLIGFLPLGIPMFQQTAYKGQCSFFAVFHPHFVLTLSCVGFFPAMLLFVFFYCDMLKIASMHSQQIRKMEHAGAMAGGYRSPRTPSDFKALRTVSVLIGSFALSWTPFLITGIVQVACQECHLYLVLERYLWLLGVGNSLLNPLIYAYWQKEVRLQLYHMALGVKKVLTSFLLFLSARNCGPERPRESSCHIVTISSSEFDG
Of the large screens only hits and unclear results are named; the others gave an inactive call (follow-up assays come after a bar, where shown).

COc1cc([N+](=O)[O-])ccc1NC(=O)Nc1ccc(Cl)cc1F	GPR151 activ 6.2 | GPR151 conf act inactive | GPR119 counter inactive
O=C(COc1ccccc1Cl)Nc1ccc(N2CCN(C(=O)c3ccco3)CC2)cc1	GPR151 activ 9.9 | GPR151 conf act inactive | GPR119 counter inactive
COc1cc(N/N=C(\C)c2cccc(N)c2)nc(-c2ccccc2)n1	none
O=C1CC(c2ccccc2[N+](=O)[O-])c2ccc3c(O)cccc3c2N1 (configuration not stated)	GPR151 activ 5.3 | GPR151 conf act inactive | GPR119 counter inactive
O=C(Cn1nnc(-c2ccccc2)n1)N/N=C/c1cc(Br)c(O)cc1O	none
Nc1cc(=O)[nH]c(SCC(=O)c2ccc(Cl)s2)n1	none
NC(=O)c1ccc(-c2nc(NC3CC3)c3ncn(-c4ccsc4)c3n2)cc1	none
CCN(CC)c1ccc(C(=O)Nc2sc3c(c2C#N)CCCC3)cc1	none
Nc1cccc(N2C(=O)c3cccc(N)c3C2=O)c1	none
COc1ccccc1NC(=O)c1ccccc1C(F)(F)F	none
N#Cc1ccccc1NC(=O)c1ccc(S(=O)(=O)N2CCCC2)cc1	none
COc1cc(/C=c2\sc3nc(=O)c(C)nn3c2=O)ccc1OC(C)=O	GPR151 activ 13.7 | GPR151 conf act inactive | GPR119 counter inactive
c1cc(Nc2ccc3c(c2)OCO3)nc(Nc2ccc(N3CCOCC3)cc2)n1	GPR151 activ 5.1, TEAD-YAP inh 71 | GPR151 conf act inactive | GPR119 counter inactive
COC(=O)c1ccc(NC(=O)C2CC2)cc1	GPR151 activ 6.3 | GPR151 conf act inactive | GPR119 counter inactive
O=C1CCCCC1Oc1cc(O)c2c(=O)cc(-c3ccccc3)oc2c1 (configuration not stated)	GPR151 activ 7.0 | GPR151 conf act inactive | GPR119 counter inactive
COc1ccc(S(=O)(=O)N2CCC(N3CCCCC3)CC2)cc1OC	GPR151 activ 6.3 | GPR151 conf act inactive | GPR119 counter inactive
COc1ccccc1N(CC(=O)NC(C(C)C)C(C)C)S(C)(=O)=O	none
CSc1ccccc1NC(=O)N1CCCC(N(C)CCc2ccccn2)C1 (configuration not stated)	GPR151 activ 5.2 | GPR151 conf act inactive | GPR119 counter inactive
O=C1CCCC2=C1C(c1ccccc1F)n1c(nc3ccccc31)N2 (configuration not stated)	GPR151 activ 9.6 | GPR151 conf act inactive | GPR119 counter inactive
CC[n+]1c(/C=C2\Sc3ccccc3N2C)ccc2cccc(C)c21	GPR151 activ 5.4, TEAD-YAP inh 87 | GPR151 conf act inactive | GPR119 counter inactive
CC12C=CC(CO)(O1)C1C(=O)N(c3ccccc3[N+](=O)[O-])C(=O)C12 (configuration not stated)	none
CC(=O)NC1=NC(=O)/C(=C\c2ccccc2F)S1	none
